PubChem BioAssay (NCI)
The panel holds about 83,000 compounds, 20% with a hit somewhere; the sample as a whole holds those more often.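 Each cell line was grown in a 96-well plate and treated with one concentration of compound for 48 hours. Values below 10 were considered active.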 Activity calls are given as the source filed them.

What was measured:
Assay in all cases: NCI-60 one-dose screen, 48 h (100 = growth as untreated, 0 = no growth, -100 = all killed)
Settings in all cases: 10 µM unless noted
[1] = tested on: NCI-H23 lung
[2] = tested on: NCI-H226 lung
[3] = tested on: NCI-H322M lung
[4] = tested on: HOP-62 NSCLC
[5] = tested on: NCI-H460 lung
[6] = tested on: HOP-92 NSCLC
[7] = tested on: NCI-H522 lung
[8] = tested on: A549/ATCC NSCLC
[9] = tested on: COLO 205 colon
[10] = tested on: DU-145 prostate
[11] = tested on: K-562 leukemia
[12] = tested on: MALME-3M melanoma
[13] = tested on: MDA-MB-231 breast
[14] = tested on: SF-268 CNS
[15] = tested on: SF-539 CNS
[16] = tested on: UACC-257 melanoma
[17] = tested on: M14 melanoma
[18] = tested on: 786-0 renal
[19] = tested on: RXF 393 renal
[20] = tested on: SF-295 CNS

Measured: growth

O=C1OC(c2ccc(-c3ccccc3)cc2)=C/C1=C/c1c(Cl)cccc1Cl
active: [16] -33.6%
inactive: [1] 94.7% | [2] 84.1% | [3] 85.7% | [4] 76% | [5] 99.4% | [6] 59% | [7] 89.3% | [8] 11% | [9] 103% | [10] 96.3% | [11] 89.5% | [12] 64% | [13] 95.9% | [14] 96.7% | [15] 102% | [17] 105%

CCOC(=O)C1=C(C)NC(SCc2nnc(-c3ccc(Cl)cc3)o2)=NC1c1ccc(Br)cc1 (stereo not drawn)
inactive: [1] 75.7% | [2] 78.9% | [3] 86.4% | [4] 86.9% | [5] 80.4% | [6] 57.8% | [7] 67.6% | [8] 62.4% | [18] 84.9% | [10] 84.3% | [11] 60.7% | [12] 83.1% | [13] 59.8% | [19] 75% | [14] 86.6% | [20] 73.6% | [15] 88.7% | [16] 73% | [17] 74%

CS(=O)(=O)Nc1cc(-c2cc3ncc(C#N)c(Nc4ccc(Oc5ccccc5)c(Cl)c4)c3s2)cnc1Cl
inactive: [1] 56.6% | [2] 64.3% | [3] 26.9% | [4] 54.8% | [5] 21.7% | [6] 45.6% | [7] 32.4% | [8] 55.2% | [9] 66.9% | [10] 48.1% | [11] 51.5% | [12] 74.5% | [13] 45.3% | [19] 15.9% | [14] 52.8% | [20] 38.4% | [15] 57.8% | [16] 68.2% | [17] 50.1%

C/C=C(\C)C(C(=O)NC1CCCCC1)N(C(=O)C1CCc2cc(F)ccc2O1)c1ccc([N+](=O)[O-])cc1 (stereo not drawn)
inactive: [1] 91.9% | [2] 72.5% | [3] 92.8% | [4] 87.3% | [5] 82.5% | [6] 92.6% | [7] 81.9% | [8] 79.1% | [18] 90.1% | [10] 105% | [11] 80.7% | [12] 92.4% | [13] 77.7% | [19] 98.4% | [14] 87% | [20] 82.5% | [15] 92.8% | [16] 93% | [17] 82.4%

COC(=O)c1cc2oc(/C=N/NC(=O)c3cc4oc(-c5cccc(C(F)(F)F)c5)cc4[nH]3)cc2n1Cc1ccccc1
active: [4] -2.75% | [12] 6.57% | [16] -29.3%
inactive: [1] 93.1% | [2] 109% | [3] 88% | [5] 107% | [6] 78.1% | [7] 97.4% | [8] 20.6% | [9] 118% | [10] 111% | [11] 91.3% | [13] 104% | [14] 84.8% | [15] 92.4% | [17] 121%

CN1CCN(Cc2ccc(NC(=O)c3cncc(C#Cc4ncc5ccccn45)c3)cc2C(F)(F)F)CC1
active: [1] 9.22% | [2] -8.28% | [5] 5.79% | [6] -1.18% | [8] 7.74% | [18] 3.06% | [10] -4.29% | [11] 3.35% | [12] -21.4% | [19] -10.1% | [15] -79.6% | [16] 7.63% | [17] 5.5%
inactive: [3] 33.3% | [4] 16.4% | [7] 18.4% | [13] 15.4% | [14] 15.4%

Cc1cc(C)c2c(NC(=O)Nc3ccc(Cl)c(Cl)c3)n[nH]c2n1
inactive: [1] 101% | [2] 108% | [3] 91.3% | [4] 105% | [5] 106% | [6] 117% | [7] 92.6% | [8] 101% | [9] 106% | [10] 105% | [11] 91% | [12] 90.4% | [13] 104% | [19] 105% | [14] 103% | [20] 93.4% | [15] 112% | [16] 110% | [17] 109%

COc1ccc([C@@H]2[C@@H](Cl)C(=O)N2c2cc(OC)c(OC)c(OC)c2)cc1C
inactive: [1] 25.3% | [2] 53.9% | [3] 35.3% | [4] 23.3% | [6] 76% | [7] 10.2% | [8] 23.6% | [10] 12.9% | [12] 76% | [13] 18.3% | [19] 19.8% | [14] 30.2% | [20] 15.7% | [16] 80.7% | [17] 11.7%
active: [5] 9.34% | [18] 7.98% | [11] 9.59% | [15] 3.27%

Fc1cc(-c2nnc3sc(-c4ccc(Cl)cc4)nn23)c(Cl)cc1Cl
inactive: [1] 91.6% | [2] 93.2% | [3] 82.3% | [4] 116% | [5] 103% | [6] 74.8% | [7] 82.8% | [8] 93.8% | [18] 95.3% | [10] 107% | [11] 116% | [12] 62% | [13] 88.3% | [19] 97.4% | [14] 98% | [15] 107% | [16] 103% | [17] 102%

SCc1ccc(CS)cc1
inactive: [1] 106% | [2] 109% | [3] 98.2% | [4] 102% | [5] 108% | [6] 77.2% | [7] 108% | [8] 110% | [18] 98.1% | [10] 116% | [12] 106% | [13] 123% | [19] 112% | [20] 109% | [15] 104% | [16] 114% | [17] 106%

COc1ccc(/C=C(/C(=O)N2CCN(c3ccccc3)CC2)c2cc(OC)c(OC)c(OC)c2)cc1O
inactive: [1] 31.5% | [2] 28.9% | [3] 42% | [4] 20.6% | [6] 94% | [8] 17.4% | [18] 25.5% | [12] 60% | [13] 19.5% | [19] 20.4% | [14] 36.9% | [16] 58.1%
active: [5] 5.38% | [7] -9.76% | [10] 4.21% | [11] 6.23% | [20] 7.72% | [15] -10.8% | [17] 3.13%

C#CC[C@@H]1C[C@]2(C)[C@H]3CC=C4[C@H]5[C@@H](C)[C@H](C)CC[C@]5(C(=O)NCCCN5CCN(CCCN)CC5)CC[C@@]4(C)[C@]3(C)CC[C@H]2C(C)(C)[C@H]1OC(C)=O
active: [3] -48.2% | [5] -60.7% | [6] -20.5% | [7] -55.4% | [8] -23.5% | [18] -97% | [10] 0.421% | [11] -23.3% | [12] -81% | [13] -70.4% | [19] -82.1% | [15] -94% | [16] -32.1% | [17] -69.2%
inactive: [1] 19.8% | [2] 86.5% | [4] 58.9% | [14] 85%

Cc1ccc(-c2nc3ccccc3c(=O)n2/N=C/c2cccc3ccccc23)cc1
inactive: [1] 77.6% | [2] 79.2% | [3] 54.7% | [4] 83.1% | [5] 69.1% | [6] 74.2% | [7] 53.4% | [8] 80.1% | [18] 87.3% | [10] 96.9% | [11] 65.5% | [12] 68.6% | [13] 66.8% | [19] 91.8% | [14] 74.1% | [20] 66.8% | [15] 96.5% | [16] 86.4% | [17] 67.5%

Cc1cc(NC(=O)c2ccc(N)cc2)ccc1N=Nc1ccc2cc(S(=O)(=O)O)cc(S(=O)(=O)O)c2c1
inactive: [1] 103% | [2] 105% | [3] 125% | [4] 106% | [5] 117% | [6] 60.8% | [7] 129% | [8] 92.1% | [18] 112% | [11] 110% | [12] 116% | [13] 109% | [19] 110% | [14] 115% | [20] 106% | [15] 107% | [16] 102% | [17] 112%

CCN(CC)c1ccc(C(=N)c2ccc(N(C)C)cc2)cc1
inactive: [2] 16.4% | [3] 60.6% | [8] 28.6% | [12] 31.9% | [13] 17.8% | [19] 12.8%
active: [1] -23.3% | [4] 7.49% | [6] -21% | [7] -13.5% | [18] 7.03% | [9] -54.5% | [11] 4.01% | [20] -13.1% | [15] -37.4% | [16] -3.29% | [17] -44.4%

COc1ccc(-c2nn(-c3cccc(Cl)c3)cc2/C=C2\C(=N)N(c3ccccc3)N=C2N)cc1
inactive: [1] 51.2% | [2] 40.8% | [3] 44.9% | [4] 65.8% | [6] 96.2% | [7] 51.5% | [8] 36.6% | [18] 29.1% | [10] 37.6% | [12] 28.8% | [13] 59% | [19] 85% | [14] 47.8% | [16] 58.4%
active: [9] -22.8% | [11] 1.77% | [15] -12.8% | [17] 5.51%

CC(=O)Nc1ccc(Cl)cc1Cl
inactive: [1] 111% | [2] 95.5% | [3] 114% | [4] 110% | [6] 107% | [7] 89.4% | [8] 95.3% | [18] 106% | [10] 111% | [11] 64.9% | [12] 112% | [13] 100% | [14] 97.4% | [20] 83.8% | [15] 98.3% | [16] 124% | [17] 102%
